Reference: PubChem BioAssay AID1159580 (chemical genetic matrix, 2015)
Values joined by “and” are separate entries in the source; they are usually repeats but may differ in a detail not shown here. Equal values may be shown once. Hit rate of the full screen: of about 5,500 compounds, about 2,000 (36%) were called active. Another 18% or so got no clear call; they are omitted. Rule as the data show it: active = normalized growth mostly below about 0.91 (no sharp cut-off); inconclusive = no clear call, values can overlap the other calls; inactive = mostly above about 0.92. The list shows a part of the results.

Assay: chemical genetic growth profiling, strain panel (AID 1159580);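 also: tested at 20 µM; growth read once vehicle control cultures reached saturation at 30 °C; 1 = growth at the plate median or of vehicle wells; lower values mean less growth of the strain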
Conditions: S. cerevisiae deletion strains, growth OD

Measured: normalized growth

CC1(C)S[C@@H]2[C@H](NC(=O)[C@H](NC(=O)N3CCNC3=O)c3ccccc3)C(=O)N2C1C(=O)O (stereo partly drawn)
inactive: locus YAL021C, strain ccr4, stronger effect = lower value 0.989 | locus YAL026C, strain drs2, stronger effect = lower value 0.984 | locus YAL030W, strain snc1, stronger effect = lower value 0.969 | locus YBL061C, strain skt5, stronger effect = lower value 0.971 | locus YBR009C, strain hhf1, stronger effect = lower value 0.995 | locus YBR021W, strain FUR4, stronger effect = lower value 1.04 | locus YBR023C, strain chs3, stronger effect = lower value 0.979 | locus YBR171W, strain sec66, stronger effect = lower value 0.974 | locus YBR229C, strain ROT2, stronger effect = lower value 1 | locus YBR231C, strain swc5, stronger effect = lower value 0.984 | locus YBR279W, strain paf1, stronger effect = lower value 0.993 | locus YCL011C, strain gbp2, stronger effect = lower value 0.964 | locus YCL016C, strain dcc1, stronger effect = lower value 0.986 | locus YCL029C, strain bik1, stronger effect = lower value 0.99 | locus YCL061C, strain MRC1, stronger effect = lower value 0.99 | locus YCL069W, strain vba3, stronger effect = lower value 0.996 | locus YCR088W, strain abp1, stronger effect = lower value 0.985 | locus YDL005C, strain med2, stronger effect = lower value 0.978 | locus YDL035C, strain GPR1, stronger effect = lower value 0.992 | locus YDL040C, strain nat1, stronger effect = lower value 0.984 | locus YDL074C, strain BRE1, stronger effect = lower value 1.06 | locus YDL101C, strain DUN1, stronger effect = lower value 0.998 | locus YDL134C, strain PPH21, stronger effect = lower value 1 | locus YDL185W, strain tfp1, stronger effect = lower value 0.952 | locus YDL192W, strain arf1, stronger effect = lower value 0.982 | locus YDR001C, strain nth1, stronger effect = lower value 0.975 | locus YDR069C, strain doa4, stronger effect = lower value 0.988 | locus YDR101C, strain arx1, stronger effect = lower value 1.03 | locus YDR137W, strain rgp1, stronger effect = lower value 0.977 | locus YDR159W, strain sac3, stronger effect = lower value 1 | locus YDR162C, strain NBP2, stronger effect = lower value 0.972 | locus YDR195W, strain ref2 0.995 | locus YDR297W, strain sur2, stronger effect = lower value 0.979 | locus YDR318W, strain mcm21, stronger effect = lower value 0.988 | locus YDR334W, strain swr1, stronger effect = lower value 0.935 | locus YDR335W, strain msn5, stronger effect = lower value 0.971 | locus YDR388W, stronger effect = lower value 0.987 | locus YDR392W, strain spt3, stronger effect = lower value 0.908 | locus YDR502C, strain sam2, stronger effect = lower value 1 | locus YEL003W, strain gim4, stronger effect = lower value 0.994 | locus YEL037C, strain rad23, stronger effect = lower value 0.984 | locus YEL061C, strain CIN8 (second series), stronger effect = lower value 0.984 | locus YEL061C, strain CIN8, stronger effect = lower value 0.996 | locus YER015W, strain faa2, stronger effect = lower value 0.971 | locus YER016W, strain bim1, stronger effect = lower value 1 | locus YER110C, stronger effect = lower value 0.982 | locus YER111C, strain swi4, stronger effect = lower value 0.983 | locus YER155C, strain BEM2 (second series), stronger effect = lower value 0.993 | locus YER155C, strain BEM2, stronger effect = lower value 1.01 | locus YER167W, strain BCK2, stronger effect = lower value 0.997 | locus YFR010W, strain ubp6, stronger effect = lower value 0.967 | locus YGL078C, strain dbp3, stronger effect = lower value 0.989 | locus YGL086W, strain mad1, stronger effect = lower value 1.02 | locus YGL167C, strain pmr1, stronger effect = lower value 0.987 | locus YGL173C, strain kem1, stronger effect = lower value 0.967 | locus YGL227W, strain vid30, stronger effect = lower value 0.994 | locus YGL240W, strain doc1, stronger effect = lower value 1 | locus YGL248W, strain PDE1, stronger effect = lower value 1.01 | locus YGL253W, strain hxk2, stronger effect = lower value 0.996 | locus YGR135W, strain pre9, stronger effect = lower value 0.95 | locus YGR252W, strain gcn5, stronger effect = lower value 1 | locus YHR013C, strain ard1, stronger effect = lower value 0.957 | locus YHR027C, strain rpn1, stronger effect = lower value 0.966 | locus YHR030C, strain SLT2, stronger effect = lower value 0.984 and 0.983 | locus YHR079C, strain IRE1 (second series), stronger effect = lower value 0.983 | locus YHR079C, strain IRE1, stronger effect = lower value 0.963 | locus YHR094C, strain hxt1, stronger effect = lower value 0.982 | locus YHR129C, strain ARP1, stronger effect = lower value 0.997 | locus YHR142W, strain chs7, stronger effect = lower value 0.955 | locus YHR200W, strain rpn10, stronger effect = lower value 0.989 | locus YIL066C, strain RNR3, stronger effect = lower value 0.99 | locus YIL073C, strain SPO22, stronger effect = lower value 0.902 | locus YIL125W, strain kgd1, stronger effect = lower value 1 | locus YIR030C, strain dcg1, stronger effect = lower value 0.969 | locus YJL092W, strain hpr5, stronger effect = lower value 0.988 | locus YJL095W, strain BCK1 (second series), stronger effect = lower value 0.989 | locus YJL095W, strain BCK1, stronger effect = lower value 1.04 and 0.971 | locus YJL115W, strain asf1, stronger effect = lower value 0.96 | locus YJL129C, strain trk1, stronger effect = lower value 1.01 | locus YJL134W, strain LCB3, stronger effect = lower value 0.993 | locus YJL154C, strain vps35, stronger effect = lower value 0.972 | locus YJL164C, strain tpk1, stronger effect = lower value 0.996 | locus YJL166W, strain qcr8, stronger effect = lower value 0.956 | locus YJL168C, strain set2, stronger effect = lower value 0.998 | locus YJL187C, strain SWE1 (second series), stronger effect = lower value 1 | locus YJL187C, strain SWE1, stronger effect = lower value 0.988 | locus YJR043C, strain POL32, stronger effect = lower value 1.03 | locus YJR066W, strain TOR1, stronger effect = lower value 0.966
